{"source": "PubChem BioAssay (NCI)", "note": "The panel holds about 83,000 compounds, 20% with a hit somewhere; the sample as a whole holds those more often.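 Treatment: one concentration, 48 hours, 96-well format. Scoring: percent growth, with anything below 10 considered active.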 Calls of active or inactive are those of the source.", "data": [{"system": "OVCAR-3 ovarian", "assay": "NCI-60 one-dose screen, 48 h (100 = growth as untreated, 0 = no growth, -100 = all killed)", "conditions": "10 µM unless noted", "values": [{"smiles": "CC[C@]12C=CCN3CC[C@@]4(c5ccc(OC)cc5N(C)[C@H]4[C@@](O)(C(=O)OC)[C@@H]1OC(=O)CCC[P+](c1ccc(OC)cc1)(c1ccc(OC)cc1)c1ccc(OC)cc1)[C@@H]32", "growth": "-73.6% (active)"}, {"smiles": "COc1ccc(-c2cc(C(=O)N=Nc3c(O)[nH]c4ccc(Cl)cc34)c3ccccc3n2)cc1OC", "growth": "118% (inactive)"}, {"smiles": "Fc1ccc(Nc2nnc(-c3c[nH]c4ccccc34)o2)cc1", "growth": "107% (inactive)"}, {"smiles": "O=C(NN1C(=O)/C(=C/C=C/c2ccc([N+](=O)[O-])o2)SC1=S)c1ccc(O)cc1", "growth": "-88.6% (active)"}, {"smiles": "Cc1cccc(-c2ccccc2Oc2ccc3nnc(Cl)n3n2)c1", "growth": "112% (inactive)"}, {"smiles": "C[C@H](NC(=O)c1ccc2c(-c3ccc(C(F)(F)F)cc3)cccc2c1)c1ccccn1", "growth": "45.6% (inactive)"}, {"smiles": "Cc1ccc(C(=O)Nc2cc(-c3ccccc3)cc(C(F)(F)F)c2)cc1C#Cc1cnc2cccnn12", "growth": "95.5% (inactive)"}, {"smiles": "O=[N+]([O-])c1cccc(-c2nnc3c(/C=C/c4ccc(F)cc4)nc4ccccc4n23)c1", "growth": "116% (inactive)"}, {"smiles": "O=C1Nc2cc(-c3ccc(NS(=O)(=O)c4ccc(C(F)(F)F)cc4)cc3)ccc2/C1=C/c1ccc[nH]1", "growth": "39.8% (inactive)"}]}, {"system": "HS 578T breast", "assay": "NCI-60 one-dose screen, 48 h (100 = growth as untreated, 0 = no growth, -100 = all killed)", "conditions": "10 µM unless noted", "values": [{"smiles": "CC1=C(C(=O)Nc2ccccc2)C(c2cccc3ccccc23)n2c(nc3ccccc32)N1", "note": "(stereo unspecified)", "growth": "-13.9% (active)"}, {"smiles": "COc1ccc(NC(=O)CSc2nnc(-c3ccc(-c4nc5ccccc5[nH]4)cc3)o2)cc1", "growth": "45% (inactive)"}, {"smiles": "COc1cc2cc(C(=O)N3C[C@@H](CCl)c4c3cc(OC(=O)N(C)CCSSCCN3CCOCC3)c3ccccc43)[nH]c2c(OC)c1OC", "growth": "-15.2% (active)"}, {"smiles": "CC(=O)C[n+]1cccc2c3ccccc3ccc21", "growth": "102% (inactive)"}, {"smiles": "CC[C@]12C=CCN3CC[C@]4(C(=C(C(=O)OC)C1)Nc1cc(OC)c([C@@H]5[C@H]6O[C@H]6[C@@]6(CC)CC(C(=O)OC)=C7Nc8cc(O)ccc8[C@@]78CCN5[C@@H]68)cc14)[C@@H]32", "growth": "23.7% (inactive)"}, {"smiles": "Cc1ccccc1Nc1nnc(-c2c[nH]c3ccccc23)o1", "growth": "-2.08% (active)"}, {"smiles": "COc1cncc(-c2ccc3ncnc(N4CCc5ccc(Cl)cc54)c3c2)c1", "growth": "20.1% (inactive)"}, {"smiles": "Clc1ccc2c(NCCNC34CC5CC(CC(C5)C3)C4)ccnc2c1", "growth": "-45.4% (active)"}, {"smiles": "Cn1cc(-c2cc(N)n3nc(-c4c[nH]c5ccccc45)cc3n2)c2cc(Br)ccc21", "growth": "-29.9% (active)"}, {"smiles": "Cc1nn(-c2ccccc2)c2nc(C)n(CC(=O)N/N=C/c3cccc([N+](=O)[O-])c3)c(=O)c12", "growth": "92.7% (inactive)"}, {"smiles": "Cc1ccc(S(=O)(=O)Nc2ccc(-c3ccc4c(c3)NC(=O)/C4=C\\c3ccc[nH]3)cc2)cc1", "growth": "92.2% (inactive)"}, {"smiles": "O=C1c2cccc3c(N4CCN(c5ccccc5)CC4)ccc(c23)C(=O)N1c1cccc(-c2nn(-c3ccccc3)cc2-c2nc3ccccc3s2)c1", "growth": "102% (inactive)"}, {"smiles": "COc1ccc(-c2cc(-c3cc(C(C)C)c(O)cc3C)nn2-c2ccc(S(N)(=O)=O)cc2)cc1", "growth": "28.9% (inactive)"}, {"smiles": "Clc1ccc(-c2nc3c4c(-c5ccccc5)c(-c5ccccc5)n(Cc5ccccc5)c4ncn3n2)cc1", "growth": "-8.15% (active)"}, {"smiles": "Cc1ccc(-c2cc(C(=O)N=Nc3c(O)[nH]c4ccc(F)cc34)c3ccccc3n2)cc1", "growth": "32.1% (inactive)"}, {"smiles": "COc1ccc(/C=C/c2nc3ccccc3n3c(-c4cccc([N+](=O)[O-])c4)nnc23)cc1", "growth": "12% (inactive)"}, {"smiles": "O=C(c1ccc(O)cc1)C1[C@H](c2ccc(Cl)cc2)[C@@H](c2ccccc2)NC12C(=O)Nc1ccccc12", "note": "(stereo partly specified)", "growth": "-11.8% (active)"}, {"smiles": "N#C/C(=C1/C(=O)Nc2ccccc21)c1nnc(NC(=O)c2ccc(-n3c(=O)[nH]c4ccccc4c3=O)cc2)s1", "growth": "55.6% (inactive)"}, {"smiles": "CN(C(=O)CN1C(=O)/C(=C/c2ccco2)SC1=S)C1CCS(=O)(=O)C1", "note": "(stereo unspecified)", "growth": "111% (inactive)"}, {"smiles": "COc1c2c(cc3c1C(CCc1ccccc1)N(C)CC3)OCO2", "note": "(stereo unspecified)", "growth": "11% (inactive)"}, {"smiles": "COc1cc(C2CC(c3ccc(F)cc3)=Nc3c(N)nc(N)nc3N2)ccc1Oc1nc(Nc2ccc(F)cc2)nc(N(C)C)n1", "note": "(stereo unspecified)", "growth": "56% (inactive)"}, {"smiles": "CC(C)C[C@H](NC(=O)CNC(=O)C[C@H]1O[C@@H]2OC3(C)CC[C@H]4[C@H](C)CC[C@@H]([C@H]1C)[C@@]24O3)B(O)O", "growth": "-5.03% (active)"}, {"smiles": "Cc1[nH]nc2ccc3nc(-c4cnn(CCO)c4)c4c(c3c12)CCCC4", "growth": "-2.52% (active)"}, {"smiles": "CCCN(CCC)S(=O)(=O)c1ccc(C(=O)O)cc1.CCCN(CCC)S(=O)(=O)c1ccc(C(=O)O)cc1.[Cl][Pt+2][Cl].[NH2-].[NH2-]", "growth": "80.8% (inactive)"}, {"smiles": "COc1ccc(N=Nc2c(N)nn3c(-c4ccc5c(c4)C=S=C5)ccnc23)cc1", "growth": "24.7% (inactive)"}, {"smiles": "O=C(NNC(=O)c1ccc(OCc2nc3ccc(Cl)cc3[nH]2)cc1)Nc1ccc(Cl)c(Cl)c1", "growth": "81.9% (inactive)"}, {"smiles": "Cc1nc(Nc2ccccn2)sc1C1=NNC(c2ccccc2F)C1", "note": "(stereo unspecified)", "growth": "87.6% (inactive)"}, {"smiles": "COc1ccc(-c2nc3ccccc3n2CC(=O)N=Nc2c(O)[nH]c3ccc(Br)cc23)cc1", "growth": "68.7% (inactive)"}, {"smiles": "CC[C@]12C=CCN3CC[C@@]4(c5ccc(OC)cc5N(C)[C@H]4[C@@](O)(C(=O)OC)[C@@H]1OC(=O)CCC[P+](c1ccc(OC)cc1)(c1ccc(OC)cc1)c1ccc(OC)cc1)[C@@H]32", "growth": "-65.4% (active)"}, {"smiles": "COc1ccc(-c2cc(C(=O)N=Nc3c(O)[nH]c4ccc(Cl)cc34)c3ccccc3n2)cc1OC", "growth": "110% (inactive)"}, {"smiles": "Fc1ccc(Nc2nnc(-c3c[nH]c4ccccc34)o2)cc1", "growth": "82% (inactive)"}, {"smiles": "O=C(NN1C(=O)/C(=C/C=C/c2ccc([N+](=O)[O-])o2)SC1=S)c1ccc(O)cc1", "growth": "-1.61% (active)"}, {"smiles": "Cc1cccc(-c2ccccc2Oc2ccc3nnc(Cl)n3n2)c1", "growth": "102% (inactive)"}, {"smiles": "C[C@H](NC(=O)c1ccc2c(-c3ccc(C(F)(F)F)cc3)cccc2c1)c1ccccn1", "growth": "53.2% (inactive)"}, {"smiles": "Cc1ccc(C(=O)Nc2cc(-c3ccccc3)cc(C(F)(F)F)c2)cc1C#Cc1cnc2cccnn12", "growth": "85.3% (inactive)"}, {"smiles": "O=[N+]([O-])c1cccc(-c2nnc3c(/C=C/c4ccc(F)cc4)nc4ccccc4n23)c1", "growth": "47.9% (inactive)"}, {"smiles": "O=C1Nc2cc(-c3ccc(NS(=O)(=O)c4ccc(C(F)(F)F)cc4)cc3)ccc2/C1=C/c1ccc[nH]1", "growth": "40.6% (inactive)"}]}]}
